Assay results published in the OligoGym collection.

Target: HMP19
Assay: pooled miR-30 sensor sort-seq; sequence = guide strand
Conditions: shRNA
Further: reference of the scale not given here.

Row | Sequence | sensor-assay potency score (higher = more potent)
1 | TTGGTTCCCTTCTCGCTGGGGT | 0.36
2 | TAAGTGATTAACCTCCAAGGGA | -0.21
3 | TATCGGTTCAGACAACTCCAGC | -1.43
4 | TTCGGCACCCGGAACTTCCCTT | -0.311
5 | TAAACCACCAGGAACACGATGC | -0.408
6 | TTGTACATGAGCCTGACTCGGC | -0.338
7 | TTATAGACGAATCCCTCTGGGC | -0.74
8 | TTCACAATCACCTTTTCTGGAG | -0.586
9 | TTCTTGTCTTCACAATCACCTT | -1.21
10 | TACAGTGTTGTCTTGTAACTGG | -0.189
11 | TTGTTCTTCTGTTCCGGCTGAT | 0.313
12 | TCTTGTCTTCACAATCACCTTT | -0.0794

Target: HMX2
Assay: as above
Conditions: shRNA

Row | Sequence | sensor-assay potency score (higher = more potent)
13 | TGTATAGGTTGTAGAGAGGTAA | -0.622
14 | TTAAAGTCCGAGTGCGAAGGAG | -0.61
15 | TCTTCTTCTTGGCCGCGCCGGC | -1.36
16 | ATGGACTGGATGGTGAAGCTGG | -1.05
17 | TGGAACCAAGTCTTTACCTGGG | -0.326
18 | TCCGAGGACACGGACAGGCTGC | -1.46
19 | TTCTCTTCTTTAAAGTCCGAGT | -1
20 | TAAAGTCCGAGTGCGAAGGAGA | -1.28
21 | TTCTTTAAAGTCCGAGTGCGAA | -1.59
22 | TCGAGCTGGTACACCTGGCTGC | -0.393
23 | TGAAGCTGGAGACGCCACCGGC | -0.77
24 | TTTCTCTTCTTTAAAGTCCGAG | -0.831

Target: HNF1A
Assay: as above
Conditions: shRNA

Row | Sequence | sensor-assay potency score (higher = more potent)
25 | TAGGACTTGACCATCTTCGCCA | 0.419
26 | TTGCTGGAGTCTGAGCTCTGGT | -1.14
27 | TGAGCTCTGGTACAGCACCAGG | -1.55
28 | TACTTCTGCAGTCTCACTGGTC | -0.169
29 | ATGAAGGTCTCGATGACGCTGT | 0.222
30 | TTCTGTACTCAGCAGGCTGTGG | -0.687
31 | TACAGCACCAGGCTGCTGGAGG | -0.908
32 | ATCGTCGTCCGTCTCGTCCTCG | -0.832
33 | TAGCGTCTCTCGCTCCTCCTTG | -0.628
34 | TTGATGACCGGCACACTCTGTG | 0.355
35 | TGGTTGGTAGCTCATCACCTGT | -1.74
36 | TTGTAGACACGCACCTCCGTGA | -0.58

Target: HNRNPL
Assay: as above
Conditions: shRNA

Row | Sequence | sensor-assay potency score (higher = more potent)
37 | TAGAGTAGTTGACAAAAGCTGG | -0.329
38 | TTCTTGAACACATTCAAGCGTG | -0.271
39 | TTAAAAGTGAAGGTTAATCTTG | -0.688
40 | TACAGCGTAGCCATCAGCCATC | -1.38
